{"source": "ChEMBL document CHEMBL3988442", "about": "“University of Dundee, Small-Polar-MMV Screening Library” (2021)", "note": "Among all 48,000 compounds or so, about 13,000 (27%) showed an effect of 50% or more. The list shows a part of the results."}
{"tested_on": "Wolbachia pipientis", "experiment": "Anti-Wolbachia Cell-Based Screen", "assay_type": "functional", "design": "scale not given: in the data most compounds retested in dose-response had high values", "conditions": "5 µM", "units": {"Percent Effect": "%"}}
{"smiles": "CCc1ccc(NC(=O)C2CCN(C(=O)COC)CC2)cc1", "Percent Effect": -3.205}
{"smiles": "Cc1ccsc1CNC(=O)CCc1c(C)nc2cc(O)nn2c1C", "Percent Effect": 106.8}
{"smiles": "CSc1cc2c(cc1NC(=O)N(C)Cc1cnn(C)c1)OCCO2", "Percent Effect": -6.777}
{"smiles": "O=C(C1CCC1)N1CCC2(COCc3cnc(-c4cccnc4)nc32)C1", "note": "(stereo not given)", "Percent Effect": -1.349}
{"smiles": "N#Cc1ccc(NCC(=O)Nc2ncn(Cc3cccnc3)n2)cc1", "Percent Effect": 2.258}
{"smiles": "CCN(CC1COc2ccccc2O1)C(=O)C1=NN(C)C(=O)CC1", "note": "(stereo not given)", "Percent Effect": 17.44}
{"smiles": "CCc1cn[nH]c1C1CCN(C(=O)c2cc(C(C)=O)c(C)[nH]c2=O)CC1", "Percent Effect": 3.575}
{"smiles": "CCn1cnnc1CNC(=O)NC(c1ccc(OC)cc1)C1CC1", "note": "(stereo not given)", "Percent Effect": -3.354}
{"smiles": "Cc1ccc(C(=O)N2CCCn3nc(CCC(=O)O)cc3C2)cc1Cl", "Percent Effect": 11.92}
{"smiles": "Cc1ccc(CN2CC[C@H]3[C@H]2CCN3S(=O)(=O)C2CC2)cc1.O=C(O)C(F)(F)F", "Percent Effect": -0.5114}
{"smiles": "Cc1noc([C@@H](C)NCc2cccc(Cl)c2)c1C(=O)O.Cl", "Percent Effect": -9.594}
{"smiles": "CC(CCN(C)C)NC(=O)c1cccc(C(F)(F)F)c1F", "note": "(stereo not given)", "Percent Effect": 5.139}
{"smiles": "Cc1nn(-c2ccccn2)c(C)c1[C@@H]1C=C[C@@H](NC(=O)NC(C)C)C1", "Percent Effect": 4.559}
{"smiles": "CCOc1ccc(Cl)c(C(=O)N2CCN(c3ncccn3)CC2)n1", "Percent Effect": 79.36}
{"smiles": "Cc1nc(C(=O)N2CCN(C(=O)N(C)C)[C@@H]3CS(=O)(=O)C[C@@H]32)cs1", "Percent Effect": -0.3934}
{"smiles": "Fc1ccc(CN2CCC(c3nccnc3-n3ccnc3)CC2)cc1", "Percent Effect": -7.393}
{"smiles": "CCn1ccc(C(=O)N2CCOC(c3nc(-c4cccs4)no3)C2)n1", "note": "(stereo not given)", "Percent Effect": 106.6}
{"smiles": "CCc1cccc(NC(=O)NC2CCc3nc(C)nn3C2)c1", "note": "(stereo not given)", "Percent Effect": -9.583}
{"smiles": "NC(=O)c1c(SCCN2CCCCC2)sc2c(O)cc(=O)[nH]c12", "Percent Effect": 88.72}
{"smiles": "C[C@@H]1CN(C(=O)c2ccccc2F)C[C@]12CCN(CCN(C)C)C2=O", "Percent Effect": 90.27}
{"smiles": "CC(C)n1cnnc1CN(C)C(=O)C1CCCN(C2CCN(C)CC2)C1", "note": "(stereo not given)", "Percent Effect": 110.4}
{"smiles": "CCOC(C)c1noc(CN2CCNCC2)n1", "note": "(stereo not given)", "Percent Effect": -2.697}
{"smiles": "CCc1ccc(C(=O)N2CCCC(c3nn[nH]n3)C2)cc1", "note": "(stereo not given)", "Percent Effect": 6.219}
{"smiles": "COc1cc(CNCC2CNc3ccnn3C2)ccn1", "note": "(stereo not given)", "Percent Effect": 104.7}
{"smiles": "COCCC(=O)N1CCC(Nc2ncc(Br)cn2)CC1", "Percent Effect": -2.915}
{"smiles": "CCc1ncc2c(n1)CN(Cc1cn3ccsc3n1)CC2", "Percent Effect": 20.43}
{"smiles": "CN1CCCN(c2cnn(Cc3ccncc3)c(=O)c2)CC1", "Percent Effect": -30.12}
{"smiles": "Cc1ncc(-c2ccnc(SCCN(C)C)n2)c(-c2ccco2)n1", "Percent Effect": 91.76}
{"smiles": "CCS(=O)(=O)N1CCc2ccc(=O)n(CC3CC3)c2CC1", "Percent Effect": -6.425}
{"smiles": "Cc1cc(CNC(=O)NCCOc2ccc(F)c(F)c2)on1", "Percent Effect": -11.19}
{"smiles": "CCCn1[nH]cc/c1=N\\C(=O)CN1CCc2cnc(C(C)C)nc2C1", "Percent Effect": 129.2}
{"smiles": "Cc1cccc(CN2C[C@@H]3CN(C(=O)c4ccco4)C[C@@H]3C2=O)c1", "Percent Effect": -8.497}
{"smiles": "COc1cccc(COCC(=O)NC(C(N)=O)c2ccccc2)c1", "note": "(stereo not given)", "Percent Effect": -6.273}
{"smiles": "COc1ncc(C2(O)CCN(Cc3c(F)cccc3F)CC2)c(OC)n1.Cl", "Percent Effect": 1.004}
{"smiles": "Cc1nc(Oc2ccccc2Cl)sc1C(=O)O", "Percent Effect": 98.65}
{"smiles": "Cc1noc(C)c1CNS(=O)(=O)N(C)Cc1ccccc1Br", "Percent Effect": -0.1877}
{"smiles": "CS(=O)(=O)NCCCn1ccc2ccccc21", "Percent Effect": 3.407}
{"smiles": "O=C(O)C(F)(F)F.O=C(O)C(F)(F)F.c1ccc(NCc2cn3c(n2)CN(Cc2cccs2)CC3)nc1", "Percent Effect": 4.417}
{"smiles": "COCCC(=O)N[C@H]1CN(c2nc(C)c3c(n2)CCCC3)C[C@@H]1C1CC1", "Percent Effect": 40.93}
{"smiles": "c1cc(C2CCCN2Cc2nnnn2C2CC2)cs1", "note": "(stereo not given)", "Percent Effect": -19.47}
{"smiles": "CCNC(=O)C1CCCN(c2ccc(C#N)cc2C(F)(F)F)C1", "note": "(stereo not given)", "Percent Effect": -8.319}
{"smiles": "CCNC(=O)[C@@H]1C[C@H](NC(=O)c2ccc(C)s2)CN1Cc1ccc(C)o1", "Percent Effect": 103.2}
{"smiles": "COc1ccc(C2CCCN2c2ccc(C#N)cn2)c(OC)c1", "note": "(stereo not given)", "Percent Effect": 3.649}
{"smiles": "Cc1nn(CCO)c(C)c1CNC1CCOc2ccccc21.Cl", "note": "(stereo not given)", "Percent Effect": -2.726}
{"smiles": "Cn1cc(C(O)CNC(=O)c2sccc2OC(F)F)cn1", "note": "(stereo not given)", "Percent Effect": -0.7442}
{"smiles": "CN1C(=O)c2ccc(C(=O)N(Cc3cnn(C)c3)C3CC3)cc2C1=O", "Percent Effect": 106.1}
{"smiles": "COc1ccc(CN2CCCN(c3cc(C(N)=O)ccn3)CC2)cc1", "Percent Effect": 15.11}
{"smiles": "Cn1cccc1C(=O)NCc1cnc2n1CCN(C(=O)c1ccoc1)C2", "Percent Effect": -3.453}
{"smiles": "Cc1ccc(S(=O)(=O)N2C[C@H]3C[C@H](NC(=O)c4ccn(C)n4)[C@H]3C2)cc1", "Percent Effect": 0.5687}
{"smiles": "CCCNC(=O)CCC(=O)n1nc(C)c2ccccc21", "Percent Effect": 168.2}
{"smiles": "CCc1sc(-c2nnc(CNC(C)Cn3cccn3)o2)cc1C", "note": "(stereo not given)", "Percent Effect": -4.192}
{"smiles": "CN(CC(N)=O)Cc1cc(Cl)cc2cccnc12", "Percent Effect": -12.39}
{"smiles": "Cc1cc(-c2ccccc2C(=O)O)nc(C2CCCN2S(C)(=O)=O)n1", "note": "(stereo not given)", "Percent Effect": 105.2}
{"smiles": "Cc1cc2cc(CNC3CCN(CC4CCOC4)CC3)oc2cc1C", "note": "(stereo not given)", "Percent Effect": -8.178}
{"smiles": "Cn1nccc1CNC(=O)CCn1nc(C(F)(F)F)cc1C1CC1", "Percent Effect": 108.8}
{"smiles": "Cc1sc2nc(SC(C)c3nc(C(C)(C)C)no3)nc(N)c2c1C", "note": "(stereo not given)", "Percent Effect": 10.97}
{"smiles": "CNC(=O)C1CCN(C(=O)c2ccn(-c3ccc(F)cc3)n2)CC1", "Percent Effect": -2.487}
{"smiles": "Cn1c(C(F)(F)F)nn(CCNC(=O)CSCc2ccccc2)c1=O", "Percent Effect": 0.8754}
{"smiles": "Cn1cc(CN2C[C@@H]3COC[C@]3(COc3ccc(C#N)cn3)C2)cn1", "Percent Effect": -1.317}
{"smiles": "Cc1ccc2oc(=O)n(CC(=O)N3CCC4(CC3)CN(C)C(=O)O4)c2c1", "Percent Effect": -3.778}
{"smiles": "COc1cc2c(cc1OC)S(=O)(=O)N(Cc1cccc(C)c1)C2=O", "Percent Effect": -2.103}
{"smiles": "CC(O)CN1CCC(CNCc2ccccc2OC(F)(F)F)CC1", "note": "(stereo not given)", "Percent Effect": -2.479}
{"smiles": "COc1ccc(NC(=O)CSc2nc(C)cc(C)n2)cn1", "Percent Effect": 9.531}
{"smiles": "COc1cc(C)cc(-c2nc3c([nH]2)CCNC3)c1OC", "Percent Effect": 7.084}
{"smiles": "Cn1nc(C2CCCN2)c2c(C(=O)NC3CC3)cc(C3CC3)nc21", "note": "(stereo not given)", "Percent Effect": 135.7}
{"smiles": "CC(C)C(=O)N(C)Cc1nnc2n1CCCCC2", "Percent Effect": 6.475}
{"smiles": "CCC(=O)N1CCC2(COCc3c(C)nc(N(C)C)nc32)C1", "note": "(stereo not given)", "Percent Effect": 5.169}
{"smiles": "CCOC(=O)CC(NC(=O)c1cn(Cc2ccccc2F)nn1)C(C)C", "note": "(stereo not given)", "Percent Effect": 0.973}
{"smiles": "COc1cccc(C2CCCN2C(=O)c2cc3c([nH]c2=O)CCC3)c1", "note": "(stereo not given)", "Percent Effect": 13.18}
{"smiles": "O=C(Cc1ccsc1)N1CCCC(c2n[nH]c3ncccc23)C1", "note": "(stereo not given)", "Percent Effect": 100.9}
{"smiles": "CC(=O)Nc1ccccc1Sc1nc(Br)nn1C", "Percent Effect": 114.6}
{"smiles": "Cc1ccc(CNC2(Cc3cc(C(C)(C)O)on3)COC2)o1", "Percent Effect": -11.3}
{"smiles": "CN(C)c1ncc(-c2cc(C(=O)O)n(CC3CC3)c2)cn1", "Percent Effect": 1.495}
{"smiles": "CC(C)N(C(=O)c1ccnc(OCC(F)(F)F)c1)c1cccnc1", "Percent Effect": -10.5}
{"smiles": "Cc1ccc(C(=O)N2C[C@@H](N3CCN(C)CC3)[C@H]3OCCC[C@H]32)cn1", "Percent Effect": 115.4}
{"smiles": "Cn1ccnc1C1CCN(CCC2CCOC2)CC1", "note": "(stereo not given)", "Percent Effect": -2.458}
{"smiles": "CS(=O)(=O)Cc1ccc(CNC(=O)c2cccnc2O)cc1", "Percent Effect": 12.39}
{"smiles": "Clc1ccccc1OC1CCN(CC2CCOC2)CC1", "note": "(stereo not given)", "Percent Effect": -1.584}
{"smiles": "CCNc1ncc(C(=O)N2Cc3nc(C)[nH]c(=O)c3C2)cn1", "Percent Effect": 110.8}
{"smiles": "Cc1ncsc1CNC(=O)N1CCN(Cc2ccccc2)C[C@H]1C", "Percent Effect": 1.865}
{"smiles": "Cc1noc(C)c1CN1CCn2cc(CNC(=O)C3CCC3)nc2C1.O=C(O)C(F)(F)F", "Percent Effect": -7.774}
{"smiles": "CN([C@@H]1CCC[C@@H](n2ccnc2)[C@@H]1O)S(=O)(=O)c1cn(C)cn1", "Percent Effect": 87.13}
{"smiles": "CS(=O)(=O)c1ccc2c(c1)N(C(=O)c1cccc(F)c1)CCC2", "Percent Effect": 5.094}
{"smiles": "COCCN(Cc1cccc(C#N)c1)Cc1nnsc1Cl", "Percent Effect": 9.531}
{"smiles": "COc1ccc(-c2ccoc2)cc1CNC1CCCC1", "Percent Effect": 10.39}
{"smiles": "CCc1nc(C#N)c(N2CCC(c3nc(-c4ccccc4)no3)CC2)o1", "Percent Effect": -18.26}
{"smiles": "COCCOc1ccc(NC(=O)N(CCCO)CC(C)(C)C)cn1", "Percent Effect": 7.116}
{"smiles": "CC(C)(C)c1cc(NC(=O)CN2CCCC(Cn3cncn3)C2)on1", "note": "(stereo not given)", "Percent Effect": 1.148}
{"smiles": "Cc1csc2c(C3CCN(C(=O)Cn4cncn4)CC3)nc(C)n12", "Percent Effect": 67.21}
{"smiles": "CC(C)CN1CCC2(CC1)CC(NS(C)(=O)=O)c1ccccc1O2.O=C(O)C(F)(F)F", "note": "(stereo not given)", "Percent Effect": 99.03}
{"smiles": "CN(c1ccncn1)C1CC2(CCN(C(=O)c3ccsc3)C2)C1", "note": "(stereo not given)", "Percent Effect": 9.271}
{"smiles": "CCOC(=O)[C@]12CCCN(Cc3cccs3)C[C@H]1CN(CCOC)C2.O=C(O)C(F)(F)F.O=C(O)C(F)(F)F", "Percent Effect": 131.5}
{"smiles": "Cc1nc(C(=O)N2CCN(C(C)c3ccccc3F)CC2)cs1", "note": "(stereo not given)", "Percent Effect": -7.061}
{"smiles": "CCO[C@H]1CN(C(=O)c2ccc3c(c2)OCO3)[C@@H]2COC[C@H]12", "Percent Effect": 0.5362}
{"smiles": "CC(C)Cc1cc(NC(=O)c2n[nH]c3ccccc23)n(C)n1", "Percent Effect": 100}
